In the supplement of paper PMC10849652:
About 8,800 targets were measured; listed, in parts, are those with a hit and a random draw of the rest. About 0.5% of all pairs of compound and target were hits. Values without a mark were called inactive.

Tests used:
Experiment in all cases: log2 fold change, soluble protein after heating vs DMSO (PISA); higher = thermal stabilisation; K562 lysate, 10 uM; active = over 0.2 and 3.5 SD of the protein, either way, in both replicates (recomputed)
nilotinib = compound: Cc1cn(-c2cc(NC(=O)c3ccc(C)c(Nc4nccc(-c5cccnc5)n4)c3)cc(C(F)(F)F)c2)cn1 [nilotinib]
Procedure, shortened: (§1)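 Quantification was by TMTpro 16plex LC-MS/MS with equalised channel sums, applied to the supernatant after 21,000xg for 90 min. Samples were crude K562 extract at 1 mg/mL protein in PBS pH 7.4 with 1 mM MgCl2, treated with 10 μM compound for 30 min, heated for 3 min across 48°C-58°C, pooled and brought to 0.5% NP-40 at 4°C. Values are log-two fold changes in thermal stability relative to solvent controls, from duplicates.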

[1] = compound: Cc1nc(Nc2n[nH]c3c2CN(C(=O)N[C@H](CN(C)C)c2ccccc2)C3(C)C)c2sccc2n1
Procedure, shortened: as §1

dasatinib = compound: Cc1nc(Nc2ncc(C(=O)Nc3c(C)cccc3Cl)s2)cc(N2CCN(CCO)CC2)n1 [dasatinib]
Procedure, shortened: as §1

[2] = compound: Cc1ncc(-c2ccnc(Nc3ccc(S(C)(=O)=O)cc3)n2)n1C(C)C
Procedure, shortened: as §1

[3] = compound: Cn1cc(-c2ccc3c(c2)CCN3C(=O)Cc2cccc(C(F)(F)F)c2)c2c(N)ncnc21
Procedure, shortened: as §1

quisinostat = compound: Cn1cc(CNCC2CCN(c3ncc(C(=O)NO)cn3)CC2)c2ccccc21 [quisinostat]
Procedure, shortened: as §1

tipifarnib = compound: Cn1cncc1[C@@](N)(c1ccc(Cl)cc1)c1ccc2c(c1)c(-c1cccc(Cl)c1)cc(=O)n2C [tipifarnib]
Procedure, shortened: as §1

[4] = compound: NC(=O)Nc1cc(-c2cccc(F)c2)sc1C(=O)N[C@H]1CCCNC1
Procedure, shortened: as §1

[5] = compound: NC(=O)c1cnc(N[C@@H]2CCCC[C@@H]2N)nc1Nc1cccc(-n2nccn2)c1
Procedure, shortened: as §1

[6] = compound: NC1(c2ccc(-c3nc4ccn5c(=O)[nH]nc5c4cc3-c3ccccc3)cc2)CCC1
Procedure, shortened: as §1

Target: GLUL (UniProt P15104)
- log2 fold change (nilotinib): -0.008
- log2 fold change [1]: -0.012
- log2 fold change (dasatinib): 0.054
- log2 fold change [2]: -0.026
- log2 fold change [3]: -0.002
- log2 fold change (quisinostat): 0.071
- log2 fold change (tipifarnib): 0.027
- log2 fold change [4]: -0.032
- log2 fold change [5]: 0.009
- log2 fold change [6]: -0.003

Target: HDHD5 (UniProt Q9BXW7)
- log2 fold change (nilotinib): 0.157
- log2 fold change [1]: -0.081
- log2 fold change (dasatinib): 0.023
- log2 fold change [2]: -0.052
- log2 fold change [3]: -0.042
- log2 fold change (quisinostat): -0.026
- log2 fold change (tipifarnib): -0.008
- log2 fold change [4]: 0.028
- log2 fold change [5]: -0.014
- log2 fold change [6]: -0.036

Target: INPP4A (UniProt Q96PE3)
- log2 fold change (nilotinib): 0.012
- log2 fold change [1]: -0.021
- log2 fold change (dasatinib): 0.028
- log2 fold change [2]: 0.005
- log2 fold change [3]: 0.123
- log2 fold change (quisinostat): -0.03
- log2 fold change (tipifarnib): 0.03
- log2 fold change [4]: 0.032
- log2 fold change [5]: 0.015
- log2 fold change [6]: 0.032

Target: HDAC10 (UniProt Q969S8)
- log2 fold change (nilotinib): -0.009
- log2 fold change [1]: 0.023
- log2 fold change (dasatinib): -0.104
- log2 fold change [2]: 0.032
- log2 fold change [3]: 0.144
- log2 fold change (quisinostat): 0.245
- log2 fold change (tipifarnib): -0.123
- log2 fold change [4]: 0.092
- log2 fold change [5]: 0.111
- log2 fold change [6]: -0.001

Target: HSPA14 (UniProt Q0VDF9)
- log2 fold change (nilotinib): -0.032
- log2 fold change [1]: -0.001
- log2 fold change (dasatinib): -0.018
- log2 fold change [2]: 0.009
- log2 fold change [3]: 0.034
- log2 fold change (quisinostat): -0.026
- log2 fold change (tipifarnib): 0.021
- log2 fold change [4]: 0.037
- log2 fold change [5]: 0.001
- log2 fold change [6]: -0.025

Target: GSTP1 (UniProt P09211)
Sequence of UniProt P09211 (P09211 whole entry, looked up): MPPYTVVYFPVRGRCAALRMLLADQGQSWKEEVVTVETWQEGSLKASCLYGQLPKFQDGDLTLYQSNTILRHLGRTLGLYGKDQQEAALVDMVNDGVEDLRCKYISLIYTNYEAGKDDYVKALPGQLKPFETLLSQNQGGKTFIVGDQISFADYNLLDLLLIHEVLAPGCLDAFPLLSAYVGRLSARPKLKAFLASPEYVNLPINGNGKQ
- log2 fold change (nilotinib): 0.006
- log2 fold change [1]: -0.001
- log2 fold change (dasatinib): -0.035
- log2 fold change [2]: -0.003
- log2 fold change [3]: -0.01
- log2 fold change (quisinostat): -0.016
- log2 fold change (tipifarnib): 0.029
- log2 fold change [4]: -0.029
- log2 fold change [5]: -0.004
- log2 fold change [6]: 0.01

Target: ILRUN (UniProt Q9H6K1)
Sequence of UniProt Q9H6K1 (Q9H6K1 whole entry, looked up): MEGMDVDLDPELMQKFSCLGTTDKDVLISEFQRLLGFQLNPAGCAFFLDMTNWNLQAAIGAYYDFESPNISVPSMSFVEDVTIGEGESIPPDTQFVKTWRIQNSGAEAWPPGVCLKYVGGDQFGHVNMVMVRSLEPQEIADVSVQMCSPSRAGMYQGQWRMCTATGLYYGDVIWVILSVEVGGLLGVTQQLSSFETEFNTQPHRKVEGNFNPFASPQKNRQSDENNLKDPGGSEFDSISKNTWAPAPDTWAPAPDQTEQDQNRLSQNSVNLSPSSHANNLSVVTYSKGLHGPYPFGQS
- log2 fold change (nilotinib): -0.12
- log2 fold change [1]: -0.038
- log2 fold change (dasatinib): -0.003
- log2 fold change [2]: -0.073
- log2 fold change [3]: 0.005
- log2 fold change (quisinostat): -0.047
- log2 fold change (tipifarnib): -0.012
- log2 fold change [4]: 0.033
- log2 fold change [5]: 0.041
- log2 fold change [6]: -0.038

Target: ILKAP (UniProt Q9H0C8)
Sequence of UniProt Q9H0C8 (Q9H0C8 whole entry, looked up): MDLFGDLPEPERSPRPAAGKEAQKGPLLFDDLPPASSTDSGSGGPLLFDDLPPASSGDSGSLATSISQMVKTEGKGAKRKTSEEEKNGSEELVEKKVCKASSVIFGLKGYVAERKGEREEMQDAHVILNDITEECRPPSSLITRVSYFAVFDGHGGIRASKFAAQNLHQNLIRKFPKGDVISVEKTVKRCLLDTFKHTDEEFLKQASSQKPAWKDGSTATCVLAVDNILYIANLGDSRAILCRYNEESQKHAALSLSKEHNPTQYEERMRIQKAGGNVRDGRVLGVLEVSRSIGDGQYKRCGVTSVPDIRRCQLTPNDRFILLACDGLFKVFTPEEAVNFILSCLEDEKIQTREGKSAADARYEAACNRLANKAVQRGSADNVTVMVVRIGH
- log2 fold change (nilotinib): 0.023
- log2 fold change [1]: -0.01
- log2 fold change (dasatinib): 0.025
- log2 fold change [2]: -0.094
- log2 fold change [3]: -0.009
- log2 fold change (quisinostat): 0.011
- log2 fold change (tipifarnib): -0.005
- log2 fold change [4]: 0.005
- log2 fold change [5]: 0.026
- log2 fold change [6]: 0.044

Target: HADH isoform 2 (UniProt Q16836)
- log2 fold change (nilotinib): -0.028
- log2 fold change [1]: 0.049
- log2 fold change (dasatinib): 0.288 (active)
- log2 fold change [2]: 0.031
- log2 fold change [3]: 0.008
- log2 fold change (quisinostat): 0.124
- log2 fold change (tipifarnib): 0.032
- log2 fold change [4]: -0.006
- log2 fold change [5]: 0.029
- log2 fold change [6]: -0.031

Target: IRAK4 (UniProt Q9NWZ3)
- log2 fold change (nilotinib): -0.115
- log2 fold change [1]: 0.065
- log2 fold change (dasatinib): 0.051
- log2 fold change [2]: -0.012
- log2 fold change [3]: 0.023
- log2 fold change (quisinostat): -0.066
- log2 fold change (tipifarnib): -0.044
- log2 fold change [4]: 0.413 (active)
- log2 fold change [5]: 0.028
- log2 fold change [6]: 0

Target: KDM6A (UniProt O15550)
- log2 fold change (nilotinib): 0.009
- log2 fold change [1]: 0.033
- log2 fold change (dasatinib): 0.041
- log2 fold change [2]: -0.009
- log2 fold change [3]: 0.015
- log2 fold change (quisinostat): -0.062
- log2 fold change (tipifarnib): -0.031
- log2 fold change [4]: 0.002
- log2 fold change [5]: -0.017
- log2 fold change [6]: 0.009

Target: HSPA8 (UniProt P11142)
Sequence of UniProt P11142 (P11142 whole entry, looked up): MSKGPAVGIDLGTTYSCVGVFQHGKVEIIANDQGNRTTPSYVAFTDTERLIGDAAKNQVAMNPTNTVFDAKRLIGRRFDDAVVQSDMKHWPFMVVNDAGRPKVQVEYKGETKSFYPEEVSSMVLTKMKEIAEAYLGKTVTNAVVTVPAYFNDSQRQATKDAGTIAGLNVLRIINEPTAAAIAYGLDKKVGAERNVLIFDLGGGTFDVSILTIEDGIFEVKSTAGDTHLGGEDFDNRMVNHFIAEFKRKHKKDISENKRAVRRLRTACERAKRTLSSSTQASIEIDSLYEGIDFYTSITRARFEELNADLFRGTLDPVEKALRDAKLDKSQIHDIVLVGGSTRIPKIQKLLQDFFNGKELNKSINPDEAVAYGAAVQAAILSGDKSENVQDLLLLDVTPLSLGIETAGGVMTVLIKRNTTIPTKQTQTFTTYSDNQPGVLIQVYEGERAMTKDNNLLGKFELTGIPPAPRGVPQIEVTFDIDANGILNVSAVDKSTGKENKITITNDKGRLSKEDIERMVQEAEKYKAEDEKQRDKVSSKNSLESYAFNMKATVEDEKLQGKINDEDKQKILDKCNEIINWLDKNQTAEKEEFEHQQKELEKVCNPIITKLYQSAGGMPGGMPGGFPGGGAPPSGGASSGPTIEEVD
- log2 fold change (nilotinib): -0.01
- log2 fold change [1]: 0.002
- log2 fold change (dasatinib): 0.013
- log2 fold change [2]: 0.004
- log2 fold change [3]: -0.007
- log2 fold change (quisinostat): 0.022
- log2 fold change (tipifarnib): 0
- log2 fold change [4]: -0.024
- log2 fold change [5]: -0.008
- log2 fold change [6]: 0.003

Target: HLCS (UniProt P50747)
Sequence of UniProt P50747 (P50747 whole entry, looked up): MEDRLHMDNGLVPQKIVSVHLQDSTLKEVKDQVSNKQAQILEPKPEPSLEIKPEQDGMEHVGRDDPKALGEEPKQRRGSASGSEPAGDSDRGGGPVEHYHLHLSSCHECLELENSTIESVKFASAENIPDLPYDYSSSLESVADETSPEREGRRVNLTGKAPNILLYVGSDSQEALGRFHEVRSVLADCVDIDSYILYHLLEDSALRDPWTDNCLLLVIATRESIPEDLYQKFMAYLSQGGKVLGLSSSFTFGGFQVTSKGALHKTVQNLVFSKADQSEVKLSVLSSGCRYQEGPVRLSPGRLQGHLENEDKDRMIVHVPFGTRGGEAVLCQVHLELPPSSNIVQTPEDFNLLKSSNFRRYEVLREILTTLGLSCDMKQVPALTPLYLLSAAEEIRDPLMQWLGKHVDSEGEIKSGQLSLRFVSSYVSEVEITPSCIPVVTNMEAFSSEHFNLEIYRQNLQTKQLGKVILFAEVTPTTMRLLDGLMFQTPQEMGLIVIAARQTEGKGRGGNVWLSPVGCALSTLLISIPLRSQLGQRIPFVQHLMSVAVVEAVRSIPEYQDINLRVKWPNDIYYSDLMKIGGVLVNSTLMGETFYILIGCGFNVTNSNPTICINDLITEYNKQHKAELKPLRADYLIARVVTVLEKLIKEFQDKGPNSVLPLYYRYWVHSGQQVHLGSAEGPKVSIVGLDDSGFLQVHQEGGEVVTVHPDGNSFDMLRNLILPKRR
- log2 fold change (nilotinib): -0.005
- log2 fold change [1]: -0.005
- log2 fold change (dasatinib): 0.012
- log2 fold change [2]: -0.003
- log2 fold change [3]: 0.068
- log2 fold change (quisinostat): -0.022
- log2 fold change (tipifarnib): -0.006
- log2 fold change [4]: -0.011
- log2 fold change [5]: 0.024
- log2 fold change [6]: 0.02

Target: GTF2A1 (UniProt P52655)
- log2 fold change (nilotinib): 0.024
- log2 fold change [1]: -0.047
- log2 fold change (dasatinib): 0.022
- log2 fold change [2]: 0.095
- log2 fold change [3]: 0.046
- log2 fold change (quisinostat): -0.039
- log2 fold change (tipifarnib): 0.021
- log2 fold change [4]: -0.04
- log2 fold change [5]: 0.007
- log2 fold change [6]: -0.012

Target: KATNBL1 (UniProt Q9H079)
- log2 fold change (nilotinib): -0.057
- log2 fold change [1]: -0.143
- log2 fold change (dasatinib): 0.068
- log2 fold change [2]: -0.159
- log2 fold change [3]: -0.073
- log2 fold change (quisinostat): 0.035
- log2 fold change (tipifarnib): 0.198
- log2 fold change [4]: 0.158
- log2 fold change [5]: 0.017
- log2 fold change [6]: 0.023

Target: HMGCL (UniProt P35914)
Sequence of UniProt P35914 (P35914 whole entry, looked up): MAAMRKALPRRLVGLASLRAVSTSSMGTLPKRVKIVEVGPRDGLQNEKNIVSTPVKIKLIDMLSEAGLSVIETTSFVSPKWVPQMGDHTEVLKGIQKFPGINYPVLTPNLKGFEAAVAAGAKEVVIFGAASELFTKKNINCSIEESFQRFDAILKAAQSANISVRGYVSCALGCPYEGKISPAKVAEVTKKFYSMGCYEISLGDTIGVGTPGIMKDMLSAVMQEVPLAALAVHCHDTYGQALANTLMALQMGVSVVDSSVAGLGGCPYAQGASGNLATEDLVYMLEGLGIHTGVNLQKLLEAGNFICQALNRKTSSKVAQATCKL
- log2 fold change (nilotinib): 0.011
- log2 fold change [1]: -0.041
- log2 fold change (dasatinib): 0.029
- log2 fold change [2]: 0.023
- log2 fold change [3]: 0.02
- log2 fold change (quisinostat): -0.017
- log2 fold change (tipifarnib): -0.013
- log2 fold change [4]: 0.018
- log2 fold change [5]: -0.033
- log2 fold change [6]: 0.015

Target: IGF2BP3 (UniProt O00425)
Sequence of UniProt O00425 (O00425 whole entry, looked up): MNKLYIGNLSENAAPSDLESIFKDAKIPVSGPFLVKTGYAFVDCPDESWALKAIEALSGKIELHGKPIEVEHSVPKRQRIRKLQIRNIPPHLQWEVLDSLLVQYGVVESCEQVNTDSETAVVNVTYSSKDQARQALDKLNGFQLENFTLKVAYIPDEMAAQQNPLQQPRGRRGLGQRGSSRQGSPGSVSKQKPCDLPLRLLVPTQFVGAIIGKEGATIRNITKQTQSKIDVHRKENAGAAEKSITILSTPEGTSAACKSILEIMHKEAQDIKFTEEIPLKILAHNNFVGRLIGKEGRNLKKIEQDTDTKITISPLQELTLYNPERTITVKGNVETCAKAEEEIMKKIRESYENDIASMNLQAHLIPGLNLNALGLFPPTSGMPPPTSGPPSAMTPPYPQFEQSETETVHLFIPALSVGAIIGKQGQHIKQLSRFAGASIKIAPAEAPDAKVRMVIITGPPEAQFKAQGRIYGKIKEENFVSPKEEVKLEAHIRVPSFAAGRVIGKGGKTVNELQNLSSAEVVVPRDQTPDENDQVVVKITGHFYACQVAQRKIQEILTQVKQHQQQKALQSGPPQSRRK
- log2 fold change (nilotinib): -0.046
- log2 fold change [1]: 0.008
- log2 fold change (dasatinib): -0.035
- log2 fold change [2]: 0.006
- log2 fold change [3]: 0.063
- log2 fold change (quisinostat): -0.045
- log2 fold change (tipifarnib): 0.008
- log2 fold change [4]: 0.039
- log2 fold change [5]: 0.013
- log2 fold change [6]: -0.027

Target: GRB10 (UniProt Q13322)
- log2 fold change (nilotinib): 0.053
- log2 fold change [1]: -0.028
- log2 fold change (dasatinib): -0.003
- log2 fold change [2]: 0.026
- log2 fold change [3]: 0.04
- log2 fold change (quisinostat): -0.065
- log2 fold change (tipifarnib): -0.058
- log2 fold change [4]: 0.008
- log2 fold change [5]: -0.056
- log2 fold change [6]: 0.008

Target: INTS10 (UniProt Q9NVR2)
Sequence of UniProt Q9NVR2 (Q9NVR2 whole entry, looked up): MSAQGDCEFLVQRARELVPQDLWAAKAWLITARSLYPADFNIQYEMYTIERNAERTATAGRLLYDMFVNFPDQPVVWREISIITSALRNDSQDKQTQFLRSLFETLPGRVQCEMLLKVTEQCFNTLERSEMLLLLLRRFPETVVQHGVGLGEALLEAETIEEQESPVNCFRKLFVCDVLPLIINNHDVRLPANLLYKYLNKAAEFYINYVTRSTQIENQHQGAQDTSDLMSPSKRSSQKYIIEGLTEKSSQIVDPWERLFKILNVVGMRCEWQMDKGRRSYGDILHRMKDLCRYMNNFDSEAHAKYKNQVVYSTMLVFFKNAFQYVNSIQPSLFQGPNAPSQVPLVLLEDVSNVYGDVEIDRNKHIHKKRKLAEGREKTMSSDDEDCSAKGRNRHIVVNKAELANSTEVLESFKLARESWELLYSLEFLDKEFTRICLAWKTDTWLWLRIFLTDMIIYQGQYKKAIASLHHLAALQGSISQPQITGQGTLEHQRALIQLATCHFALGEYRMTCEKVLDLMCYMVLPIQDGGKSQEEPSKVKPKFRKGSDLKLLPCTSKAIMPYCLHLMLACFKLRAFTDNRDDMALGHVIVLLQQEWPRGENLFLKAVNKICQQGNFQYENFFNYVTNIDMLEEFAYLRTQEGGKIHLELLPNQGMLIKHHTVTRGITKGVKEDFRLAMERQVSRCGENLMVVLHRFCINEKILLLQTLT
- log2 fold change (nilotinib): -0.01
- log2 fold change [1]: -0.025
- log2 fold change (dasatinib): -0.054
- log2 fold change [2]: -0.024
- log2 fold change [3]: 0.109
- log2 fold change (quisinostat): -0.034
- log2 fold change (tipifarnib): -0.021
- log2 fold change [4]: 0.011
- log2 fold change [5]: 0.039
- log2 fold change [6]: 0.028

Target: IARS (UniProt P41252)
- log2 fold change (nilotinib): 0.007
- log2 fold change [1]: -0.007
- log2 fold change (dasatinib): -0.042
- log2 fold change [2]: -0.015
- log2 fold change [3]: 0.053
- log2 fold change (quisinostat): -0.02
- log2 fold change (tipifarnib): -0.003
- log2 fold change [4]: 0.038
- log2 fold change [5]: 0.001
- log2 fold change [6]: -0.029

Target: IMPDH1 isoform 6 (UniProt P20839)
- log2 fold change (nilotinib): 0.008
- log2 fold change [1]: -0.034
- log2 fold change (dasatinib): -0.033
- log2 fold change [2]: 0.015
- log2 fold change [3]: -0.006
- log2 fold change (quisinostat): -0.121
- log2 fold change (tipifarnib): -0.017
- log2 fold change [4]: -0.007
- log2 fold change [5]: -0.008
- log2 fold change [6]: -0.012

Target: JAK3 (UniProt P52333)
Sequence of UniProt P52333 (P52333 whole entry, looked up): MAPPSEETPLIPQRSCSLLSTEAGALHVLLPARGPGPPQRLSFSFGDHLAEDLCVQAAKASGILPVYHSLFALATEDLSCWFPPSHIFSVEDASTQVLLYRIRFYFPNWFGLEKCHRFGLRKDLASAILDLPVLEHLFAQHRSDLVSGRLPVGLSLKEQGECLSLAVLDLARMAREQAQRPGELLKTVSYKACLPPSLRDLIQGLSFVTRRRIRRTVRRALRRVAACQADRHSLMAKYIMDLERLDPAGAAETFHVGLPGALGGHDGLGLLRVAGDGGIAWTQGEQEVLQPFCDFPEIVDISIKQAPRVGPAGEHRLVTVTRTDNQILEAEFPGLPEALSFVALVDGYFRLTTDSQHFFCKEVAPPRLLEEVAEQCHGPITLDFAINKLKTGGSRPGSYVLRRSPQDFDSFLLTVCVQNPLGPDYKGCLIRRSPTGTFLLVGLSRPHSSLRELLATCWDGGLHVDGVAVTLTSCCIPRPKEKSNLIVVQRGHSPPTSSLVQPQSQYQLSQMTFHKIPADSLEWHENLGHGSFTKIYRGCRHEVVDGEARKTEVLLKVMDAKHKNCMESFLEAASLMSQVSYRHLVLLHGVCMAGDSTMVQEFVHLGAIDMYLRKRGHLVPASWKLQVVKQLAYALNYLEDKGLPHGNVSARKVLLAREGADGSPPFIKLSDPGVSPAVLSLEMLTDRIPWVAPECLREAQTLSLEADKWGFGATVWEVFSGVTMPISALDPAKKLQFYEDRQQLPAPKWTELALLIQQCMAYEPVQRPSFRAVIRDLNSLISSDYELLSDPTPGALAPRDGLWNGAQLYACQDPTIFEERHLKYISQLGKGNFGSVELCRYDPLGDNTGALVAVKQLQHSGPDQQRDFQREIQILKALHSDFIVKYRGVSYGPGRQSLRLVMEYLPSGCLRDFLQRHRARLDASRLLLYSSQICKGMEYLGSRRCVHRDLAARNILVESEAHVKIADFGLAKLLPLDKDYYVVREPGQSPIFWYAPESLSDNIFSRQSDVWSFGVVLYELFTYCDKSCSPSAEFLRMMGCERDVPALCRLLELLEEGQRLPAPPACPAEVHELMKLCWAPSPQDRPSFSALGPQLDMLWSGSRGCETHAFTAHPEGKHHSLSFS
- log2 fold change (quisinostat): 0.131
- log2 fold change [4]: 0.008
- log2 fold change [5]: -0.056
